L929 necroptosis: blocks zVAD induced death of L929 cells; L929 zVAD necroptosis rescue, ATP luminescence, 24 h; with zVAD 60 µM; viability rescue, % at 10 µM; 0.38% of 220,000 active; AID 1377;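 active = activation, scaled between plate controls, above about 75%, limit read from the data; inactive = activation under that limit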;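 also: 0% = zVAD with DMSO and 100% = DMSO alone without zVAD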
Calpain2 inh: inhibitors of pig calpain II | purified calpain II, fluorogenic peptide substrate, 30 min | inhibition, % at 16 µM | 0.37% of 220,000 active;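 active = inhibition above about 50%, limit read from the data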
HSV augment: HSV replication enhancement | HSV replication augmentation in cells, fold increase | maximum fold increase | 0.005% of 220,000 active; in the data active = maximum fold increase above about 1.5; inconclusive = no clear call, values can overlap the other calls; tested in PC3 cells
TNF necrop inh: blocks TNF-alpha induced death of Jurkat FADD-/- cells. Jurkat FADD-/- TNF necroptosis rescue, ATP luminescence, 24 h; 0 = TNF only, 100 = no-TNF cells. 0.068% of 220,000 active. activation (protection from cell death), % at 10 µM;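 active = activation, meaning protection from cell death, of at least 50% relative to plate controls; inactive = activation below 50%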;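 also: necroptosis triggered by 40 ng/mL TNF-alpha added together with compound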
* hit, by the source's call; i = inactive; ? = inconclusive; nt = no result shown. The list is not random: actives were taken first. Their share in the collection is about 0.77%.

SMILES | L929 necroptosis | Calpain2 inh | HSV augment | TNF necrop inh
CCOC(=O)C1CCCN(C(=O)CSc2ccc(NC(C)=O)cc2)C1 (stereo unspecified) | 0 | 63* | i | 2
O=[N+]([O-])c1ccc(Oc2cccc(F)c2)c2ccncc12 | 1 | 51* | i | -4
O=C(NC1CCSC1=O)C1CCCCC1 (stereo unspecified) | 0 | -20 | i | 0
C=CCNC(=S)N/N=C/c1ccc(C(C)(C)C)cc1 | 1 | 64* | i | -2
O=C(CSc1nc(-c2ccc(F)cc2)nc2c1Cc1ccccc1O2)Nc1cccc(C(=O)O)c1 | 5 | 59* | i | -1
COc1ccc2cc(C(=O)N3CCCCCC3)sc(=O)c2c1OC | 2 | 60* | i | 0
C=CCNc1ccc(N2C(=O)C3CCC(C)CC3C2=O)cc1[N+](=O)[O-] (stereo unspecified) | 8 | 67* | i | -1
O=C(NCc1cccs1)c1cccc(Nc2nc3ccc(Br)cc3[nH]2)c1 | 1 | 55* | i | -1
Cc1ccc(N=c2c([N+](=O)[O-])nn(-c3ccc4c(c3)OCCO4)n2O)c(Cl)c1 | 0 | 53* | i | -2
CC(C)c1ccc(C(=O)NC(=S)NCc2cccnc2)cc1 | 4 | 53* | i | 0
COc1ccccc1/C=C/C1(C(=O)NC2CCCC2)CC(=O)N1c1ccccc1 (stereo unspecified) | -1 | -14 | i | -13
COc1cc([N+](=O)[O-])ccc1-c1ccc(/C=N/NC(=O)c2ccccc2O)o1 | 1 | 54* | i | -1
O=C(CCC1CCCCC1)Nc1ccc(C(=O)c2ccncc2)cc1 | 62 | 51* | i | 3
CCN1CCc2c(OCC(=O)N3CCCCC3)cccc2C1=O | 0 | 22 | i | 0
CCOC(=O)c1nc(NCc2cccc(OC)c2)c2ccccc2n1 | 1 | -2 | i | 1
Cc1ccc2oc(=O)c(/C=C(\O)c3ccco3)nc2c1 | 6 | 15 | i | 4
CC(C)Cn1c(N)c(C(=O)COC(=O)c2ccc(Cl)cc2)c(=O)n(C)c1=O | -1 | 81* | i | -2
Cc1cc(-c2ccccc2)nc(N/N=C/c2ccc([N+](=O)[O-])cc2)n1 | 1 | 18 | i | 2
Cc1nnc2sc(SCC(=O)Nc3cccc(Cl)c3)nn2c1=O | -1 | 3 | i | 3
CCCc1nc(SCC(=O)c2ccccc2)c2c(=O)n(C)c(=O)n(C)c2n1 | -1 | 53* | i | -6
COc1cc2nc(CCc3ccccc3)oc(=O)c2cc1OC | 1 | 12 | i | 0
O=C(CCC(=O)c1ccc(Br)cc1)Nc1cccc(C(F)(F)F)c1 | 91* | 6 | i | -2
CCOc1cc(/C=N/NC(=O)c2ccncc2)cc(Cl)c1OS(C)(=O)=O | 1 | 16 | i | 2
C/C(=N\NS(=O)(=O)c1cccc([N+](=O)[O-])c1)c1cccnc1 | 6 | -9 | i | 0
CCOC(=O)CNc1nc(Cl)c(C#N)s1 | 2 | 7 | i | 1
SMILES | L929 necroptosis | Calpain2 inh | HSV augment | TNF necrop inh
N#CC1=C(N)NC(SCc2ccc(Cl)cc2)=C(C#N)C12CCCCC2 | 2 | 64* | i | 5
O=C(O)c1ccc(Cl)c(NC(=S)NC(=O)c2ccccc2[N+](=O)[O-])c1 | 12 | -5 | i | 1
COCCN=c1scc(-c2cccs2)n1/N=C/c1ccc(O)c(O)c1O | 2 | 65* | i | -9
Cc1cc(-c2n[nH]c(=S)n2/N=C/c2cccc(O)c2)n[nH]1 | 1 | -17 | i | 1
O=S(=O)(c1ccccc1Br)N1CCC(O)(c2cccnc2)CC1 | 1 | 24 | i | 1
CC(=O)c1cc(CN2CCN(C(C)C)C(CCO)C2)cs1 (stereo unspecified) | 0 | -25 | i | 0
O=C(N[C@@H](Cc1ccccc1)C(=O)OCc1ccccc1)c1nc[nH]c1C(=O)N1CCN(c2ccccc2)CC1 | 1 | 51* | i | -3
COc1cccc(N2CCN(C(=O)/C=C/c3ccco3)CC2)c1 | 0 | 14 | i | -1
Cc1c[nH]c(=O)c([N+](=O)[O-])c1 | 0 | -8 | i | 5
CCN1CCN(Cc2ccc(NC(=O)Nc3ccc(OC)cc3)cc2)CC1 | 77* | -4 | i | 3
COc1ccc(/C=C/C(=O)NC(=S)Nc2cc3oc4ccccc4c3cc2OC)cc1 | 1 | 62* | i | 1
CCc1ccc(CN(C)C(=O)CCc2nnc(COc3ccccc3)o2)cc1 | 0 | 5 | i | -1
